Only some compounds are listed: those with a hit (about 2.3% of all), similar ones and a draw of the others.
Tau FP inhib: inhibitors of human tau fibril formation; 0.39% of 280,000 active; Potency, µM (titrated, usually from 57.7 µM), without a hit: at the highest dose activity, negative = inhibition, hits mostly inhibitors; P10636; AID 1468; K18 P301L tau heparin fibrillization, Alexa594 FP, 6 h; also: potency is read from the fitted curve at half-maximal effect; nearly all actives have a fitted effect of over 55% in size
Target sequence (P10636 561-689 P618L limits assumed): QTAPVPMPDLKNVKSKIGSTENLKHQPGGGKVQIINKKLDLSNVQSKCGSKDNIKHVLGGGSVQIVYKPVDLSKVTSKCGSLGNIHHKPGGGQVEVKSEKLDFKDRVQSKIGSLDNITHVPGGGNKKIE
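Recombinant K18 P301L […], labeled with Alexa 594 at 0.24 uM over 15 uM unlabeled; heparin inducer 20 uM final; 37 C, 6 hr; FP endpoint.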
Tau fluor counter: counter-screen for tau fibril formation inhibitors; tau K18 P301L Alexa594 fluorescence, heparin fibrillization; Potency, µM (highest dose often 57.7 µM), inactives show top-dose activity change, negative = decrease; 0.93% of 280,000 active; also: potency is read from the fitted curve at half-maximal effect; nearly all actives have a fitted effect of over 55% in size
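Human K18 P301L tau (15 uM unlabeled plus 0.24 uM Alexa 594-labeled, final) in 100 mM sodium acetate pH 7 was mixed with compound and 20 uM heparin and incubated 6 hr at 37 C.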
USP1 inh: inhibitors of human USP1/UAF1 deubiquitinase; O94782; AID 743255; recombinant USP1/UAF1, Ub-Rhodamine cleavage fluorescence; Potency, µM (top dose mostly 57.1 µM), inactives show at the top dose activity change, negative = inhibition, hits mostly inhibitors; 0.23% of 390,000 active; also: potency is read from the fitted curve at half-maximal effect; nearly all actives have a fitted effect of over 60% in size
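In this screen, compounds sit with the deubiquitinase complex (1nM) for 15 min at room temperature before Ub-Rho is added at 150nM final. Fluorescence rise is then followed for 6 reads every 60 seconds.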
Tau ThT inhib: inhibitors of human tau fibril formation, thioflavin T binding; recombinant tau K18 P301L (four-repeat tau fragment), heparin-induced fibrillization, ThT fluorescence; Potency, µM (series often up to 57.4 µM), for inactives: at the top dose activity, negative = inhibition, hits mostly inhibitors; 2.1% of 270,000 active; AID 1460; also: potency is read from the fitted curve at half-maximal effect; nearly all actives have a fitted effect of over 55% in size
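Tau K18 P301L fragment (15 uM unlabeled plus 0.24 uM Alexa 594-labeled) in 100 mM sodium acetate pH 7 with compound, fibrillization induced by 20 uM heparin for 6 hr at 37 C. Thioflavin T (30 uM) added, fluorescence read after 1 hr (ex 450, em 510 nm).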
Coupling enz: counter-screen for Giardia aldolase inhibitors: coupling enzyme system; activity change, negative = inhibition, % at 58.2 µM, hits read low; coupling enzyme system counterscreen, AmpLite Red fluorescence; AID 2472; 0.67% of 290,000 active; in the data active = activity change below about -30%
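Final compound at 57.5 uM, incubated 10 min at RT with coupling enzyme reagent (glyceraldehyde-3-phosphate), then 20 min with substrate and AmpLite Red detection. Fluorescence read at 525/598 nm; tests interference with the coupling assay, not aldolase inhibition.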
* marks the source's active call; other numbers are inactive results; ? = inconclusive; nt = no result shown; + = active, no number; ! = a repeat was not active; [ ] = another dose, or the depositor's remark. Unless noted, calls follow the shape of the dose curve; as a rule, active = well fitted curve in the direction sought with a large enough effect; inconclusive = small, poorly fitted or top-dose-only effect, or another doubt; inactive = no such curve, though single readings can be large; an effect the other way counts as inactive or inconclusive. % is scaled to controls: 0 for no effect and ±100 for the full control effect.

SMILES	Tau FP inhib	Tau fluor counter	USP1 inh	Tau ThT inhib	Coupling enz
COc1ccccc1CNC(=O)CCn1c(=O)c2ccccc2n(CC(=O)Nc2ccc(C)cc2C)c1=O	-10%	4%	-28%	2%	nt
CCOC(=O)N/N=C1/C[C@@H](O)[C@@H](O)[C@@H]2[C@@H]3C(=O)N(Cc4ccccc4)C(=O)[C@H]3CC[C@H]12	?	-17%[11.6 µM]	nt	-10%[11.5 µM]	0
COc1ccc(C(=O)NNC(=S)NC(=O)/C=C/c2cccs2)cc1	4%	9%[2.34 µM]	-23%	-5%	1
COc1ccc(C(=O)N/N=C/c2ccc(OC)c(CN3CCCc4ccccc43)c2)cc1	3%	-13%	-15%	-6%	-5
CCOCc1cnc(C)nc1NCC(=O)c1c(C)[nH]c2ccc(OC)cc12	-1%	-8%	2%	2%	-49*
COc1ccc(N=C2NN=C(c3ccc4c(c3)OCCO4)CS2)cc1	?	?	?	7.1µM*	2
Cc1ccc(Cc2c(C)nc3nc(SCC(=O)NC4CCC(C)CC4)nn3c2C)cc1 (configuration not stated)	11%	4%	?	0%	nt
COc1ccc(-c2oc(NC(=O)CCl)c(C#N)c2-c2ccc(OC)cc2)cc1	-15%	16µM*[quencher]	?	25µM*	-5
c1ccc(Nc2ccc(-n3ccnc3)nn2)cc1	7%	-16%	-21%	?	1
COc1cccc(OCCNc2cc(Cl)ccc2[N+](=O)[O-])c1	-4%	-30%	-12%	8.9µM*	-11
FC(F)(F)c1cccc(NC(=S)NCc2ccc(Cl)cc2)c1	?	?	-12%	5%	0
Cc1cc(/C=C2/C(=O)NN(c3ccccc3)C2=O)c(C)n1-c1cccc(O)c1	10%	?	-17%	13µM*	1
CCOc1ccc(NS(=O)(=O)c2ccc3[nH]c4c(c3c2)CCCC4)cc1	-1%	13µM*[quencher]	1%	-1%	nt
O=S1(=O)C2CC3CCC2(CN1Cc1cccc(F)c1)O3 (configuration not stated)	nt	nt	nt	nt	0
CC1=C(C#N)c2nc(N)c(C#N)c(C)c2/C1=C\c1ccc(OCC(=O)O)c(Cl)c1	?	?	-24%	16µM*	-12
CCOc1ccc(CNC(=O)c2ccc3c(c2)nc2n3CCC(C)C2)cc1OC (configuration not stated)	2%	-6%	?	-7%	nt
Cc1noc(-c2ccc(NC(C)c3ccccc3)c([N+](=O)[O-])c2)n1 (configuration not stated)	15%	-2%	-19%	7%	nt
Cc1ccc(NC(=O)c2ccc(CSc3ccccn3)cc2)c(O)c1	19%	18µM*[quencher]	-6%	?	0
CC(=O)Nc1ccc(-c2cc(-c3ccccc3)nc(-c3ccccc3)n2)cc1	3.5µM*	?	-2%	10%	2
COc1ccc(NS(=O)(=O)c2cc(NC(=O)Cc3c(F)cccc3Cl)ccc2OC)cc1	nt	nt	-11%	nt	nt
Cc1ccc(-c2ccc(/C=C/C(=O)c3ccccc3)o2)cc1	-7%	-15%	-19%	13µM*	-2
COC(=O)c1cccc(NC(=S)Nc2ccccc2Cl)c1	-12%	-7%	-14%	nt	1
O=C(NCc1nc(-c2ccc(C(F)(F)F)cc2)no1)Nc1cc(Cl)cc(Cl)c1	16µM*	?	-17%	nt	-5
O=C(CSc1nc2c([nH]c3ccccc32)c(=O)n1-c1ccccc1)Nc1cccc(C(F)(F)F)c1	?	?	-12%	14%	nt
O=c1cc(-c2ccccc2)c2cc(Cl)c3c(c2o1)CN(Cc1ccccc1)CO3	-7%	-23%	?	-7%	nt
SMILES	Tau FP inhib	Tau fluor counter	USP1 inh	Tau ThT inhib	Coupling enz
CC(=O)Nc1ccc2nc(SCCOc3ccccc3Cl)sc2c1	11µM*	11µM*[quencher]	-9%	?	nt
O=C(Nc1ccc(OC(F)F)c(Cl)c1)C(c1ccccc1)c1ccccc1	28µM*	?	-5%	6%	-2
Cc1ccc(C(=O)CSc2nc3cccnc3n2C)cc1	2%	-3%	1%	-9%	-3
COc1ccc(/C=C(/C(=O)c2cccs2)N2C=CC=CC2=C(C#N)C#N)cc1	?	-29%	-26%	28µM*	2
O=C(CCn1c(=O)c2cccn2c2cccnc21)NCc1ccccc1Br	-1%	-2%	-15%	6%	nt
CCC12CN3CC(C)(CN(C1)C3c1c[nH]c3ccc(OC)cc13)C2=O (configuration not stated)	4%	-2%	-6%	5%	nt
COc1ccc(-n2c(-c3ccc(F)cc3)cn3c4c(=O)n(C)c(=O)n(C)c4nc23)cc1	1%	0%	-30%	3%	nt
O=C(/C(=C/O)N=Nc1ccccc1)c1ccco1	6%	-13%	-25%	20µM*	3
CCN(c1ccccc1)S(=O)(=O)c1ccc(C(=O)Nc2cccc(NC(C)=O)c2)cc1	nt	nt	-22%	nt	nt
S=C(NCc1ccccc1)Nc1cccc2cnccc12	nt	nt	-25%	nt	-9
CNC(=S)N/N=C/c1ccc(N(C)C)cc1	5%	-20%	-12%	?	2
N#Cc1c(-c2ccccc2)cc(-c2ccccc2)nc1SCC(O)CS(=O)(=O)Cc1ccc(Cl)cc1 (configuration not stated)	14µM*	?	-19%	14µM*	nt
C=CCN1C(=O)/C(=C/c2ccc(O)cc2)S/C1=N/c1nccs1	?	3.5µM*[quencher]	?	?	8
O=c1c(-c2ccc(F)cc2)nc2cnc(N3CCOCC3)nc2n1CCc1ccccc1	nt	nt	nt	nt	0
CCOC(=O)c1cccc(NC(=O)CCc2c(C)nn(-c3ccc(N4CCOCC4)nn3)c2C)c1	-1%	5%	-11%	?	nt
Cc1[nH]n(-c2ccccc2)c(=O)c1C(C[N+](=O)[O-])c1ccc(F)cc1 (configuration not stated)	6%	-3%	?	?	-19
COC(=O)c1sc(-c2ccc(C(C)(C)C)cc2)cc1NC(=O)c1ccccc1C(=O)O	7%	-9%	28µM*	nt	2
COc1cc2sc(C)nc2c2ccccc12	nt	nt	-8%	nt	-32*
O=C(/C=C/c1ccccc1F)c1cccc([N+](=O)[O-])c1	19%	?	-28%	?	1
COC(=O)c1ccc(N2NC(=O)/C(=C/c3ccc(-c4ccc(Cl)c(C(=O)O)c4)o3)C2=O)cc1	?	?	-9%	6.3µM*	11
CC(=O)c1c(C)c(C)c2n1CCn1c(C)ccc1-2	-17%	?	-23%	16µM*	-25
